Only some compounds are listed: those with a hit (about 1.6% of all), similar ones and a draw of the others.
TNFa cytotox – HUVEC cytotoxicity counter-screen, TNF alpha stimulated; cell count reduction, % at 2 µM; HUVEC TNFalpha-stimulated, Hoechst cell count, imaging; 93,000 tested, 0.17% active;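 active = cell count reduction exceeding the screen mean by over 5 SD, scaled to untreated wells per plate, cut at about 78% in these data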;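 also: cells counted after 24 h of TNF alpha exposure following the 1 h pretreatment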
S1P2 agonist – activates the human S1P2 receptor; activation, % at 4.5 µM; O95136; S1P2-expressing cell line, agonist reporter read-out; 97,000 tested, 0.46% active; in the data active = activation above about 16%;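 also: 0% = vehicle low control and 100% = maximal reference agonist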
Target sequence (O95136 whole entry, looked up): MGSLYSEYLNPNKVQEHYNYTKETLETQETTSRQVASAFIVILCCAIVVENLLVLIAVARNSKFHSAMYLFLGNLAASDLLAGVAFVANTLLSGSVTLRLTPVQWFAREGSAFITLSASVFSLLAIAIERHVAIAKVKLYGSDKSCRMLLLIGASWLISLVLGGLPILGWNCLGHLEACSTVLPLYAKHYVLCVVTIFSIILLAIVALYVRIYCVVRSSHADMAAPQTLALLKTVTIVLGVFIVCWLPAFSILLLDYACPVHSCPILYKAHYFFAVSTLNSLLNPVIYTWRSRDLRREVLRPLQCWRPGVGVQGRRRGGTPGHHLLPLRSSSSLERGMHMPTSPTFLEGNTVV
E-sel TNF inh – blocks E-selectin expression induced by TNF alpha | HUVEC TNFa-induced E-selectin immunofluorescence, high content | inhibition, % at 2 µM | 120,000 tested, 0.71% active | AID 1246;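 active = inhibition above the batch mean plus 3 SD, and confirmed as a hit on visual image review, cut at about 43% in these data; inconclusive = passes the inhibition cutoff but fails visual image review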;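 also: 0% = TNF-stimulated DMSO wells and 100% = unstimulated control wells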
F-actin modifier – alters cytoskeleton assembly in HUVEC cells; HUVEC TNFa F-actin phalloidin imaging, high content; inhibition, % at 2 µM; 91,000 tested, 0.18% active;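 active = inhibition above the batch mean plus 3 SD and confirmed as a hit by visual image inspection, cut at about 30% in these data, passing the limit was not always enough; inconclusive = above the inhibition threshold but rejected on visual inspection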
VCAM1 TNFa inh – reduces TNF alpha induced VCAM1 expression in HUVEC. inhibition, % at 2 µM. HUVEC TNFa-induced VCAM-1 immunofluorescence, high-content imaging. 95,000 tested, 0.48% active;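 active = inhibition above the batch mean plus 3 SD, with images confirmed as a hit by eye, cut at about 37% in these data; inconclusive = inhibition above that limit but hit not confirmed in images; inactive = inhibition not above that limit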;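 also: 0% = TNF-stimulated DMSO wells and 100% = unstimulated control wells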
S1P2 blocker – S1P2 (human) receptor antagonism. O95136. cell-based S1P2 antagonist assay, inhibition at 5 uM. inhibition, % at 5 µM. 97,000 tested, 0.21% active. AID 736; in the data active = inhibition above about 45%;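 also: CRE beta-lactamase reporter cells expressing human S1P2 stimulated with S1P; 0% = agonist at EC80 alone and 100% = agonist plus reference antagonist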
* = called active by the depositor; ? = inconclusive; / = not tested or not shown.

SMILES | TNFa cytotox | S1P2 agonist | E-sel TNF inh | F-actin modifier | VCAM1 TNFa inh | S1P2 blocker
O=[N+]([O-])c1ccc(N2CCOCC2)c2ccncc12 | / | / | -12 | / | / | /
CC(C)CCNC(=O)c1c(N)n(Cc2ccc3c(c2)OCO3)c2nc3ccccc3nc12 | -25 | 129* | 11 | 13 | -4 | -98
CSCc1nnc2n1-c1ccc(Cl)cc1C(c1ccccc1)=NC2 | / | / | 13 | / | / | /
CCN(CC)CCOC(=O)c1ccc(N=Cc2c(O)[nH]c(=O)[nH]c2=O)cc1 | 5 | -6 | 51* | -17 | 16 | 19
Cc1cccc(N2C(=O)NC(=O)/C(=C\c3cccn3-c3ccc(Cl)cc3)C2=O)c1 | -26 | -6 | -5 | -18 | -2 | 56*
CSc1ccc(CNC2CN3CCC2CC3)cc1 (centres undefined) | 86* | -4 | -3 | -17 | 93* | 6
O=C(c1cc2ccccn2n1)N1CCC2(CC1)OCCO2 | 4 | -3 | / | -32 | -3 | 18
CC(C)CNC(=O)c1c(N)n(Cc2ccco2)c2nc3ccccc3nc12 | 6 | 33* | -7 | 1 | -24 | -65
CCOC(=O)CC(NC(=O)C(Cc1ccc(N(CCCl)CCCl)cc1)NC(C)=O)C(=O)OCC (centres undefined) | / | / | 11 | / | / | /
O=C(Nc1ccc(Br)cc1)c1nn(C23CC4CC(CC(C4)C2)C3)cc1Br | -12 | -4 | 5 | 22 | 2 | 21
Cn1c(O)c(C(=N)COc2cccc(Cl)c2)c(=O)n(C)c1=O | -13 | -9 | 65* | 20 | 5 | 6
C=CCOC(=O)C1=C(C)OC(N)=C(C#N)C12C(=O)N(CN1CCOCC1)c1ccccc12 (centres undefined) | 91* | -5 | / | -48 | 88* | 11
Nc1c(C(=O)NCc2ccco2)c2nc3ccccc3nc2n1CCN1CCCCC1 | -3 | 28* | 4 | 5 | 20 | -1
CC1CCC/C=C/C2CC(O)CC2C(O)/C=C/C(=O)O1 (centres undefined) | 87* | -1 | 98* | 13 | 94* | 4
O=C1C(=O)c2ccccc2-c2ccccc21 | 41 | -4 | -26 | 18 | 84* | 19
CC(=NCCCO)c1c(O)n(Cc2ccccc2)c(=O)[nH]c1=O | / | -5 | -26 | 39 | 94* | 7
Cc1ccc(-c2nc(CS(=O)CC(=O)N3CCC4(CC3)OCCO4)c(C)o2)cc1 (centres undefined) | 11 | -8 | -10 | -5 | 14 | -1
CCOC(=O)C(=O)NC1CCSC1=O (centres undefined) | 6 | -7 | -1 | -27 | -5 | -22
Cc1ccc(-n2nc(C)cc2NC(=O)COc2cc(C)cc3oc(=O)c4c(c23)CCC4)cc1 | 17 | -11 | 15 | -28 | 12 | 11
CCCCCCN=C(C)c1c(O)n(Cc2ccccc2)c(=O)[nH]c1=O | 5 | 3 | 5 | 12 | 11 | -13
O=C(c1ccc2c(c1)ncn2C1CCCCC1)N1CCC2(CC1)OCCO2 | 80* | -3 | / | -27 | 92* | -1
CSc1ccc(CN2CCN(Cc3ccccc3Cl)CC2)cc1 | / | / | -36 | / | / | /
CCOC(=O)C(=CNc1ccc(C(O)(C(=O)OCC)C(F)(F)F)cc1C)C(=O)OCC (centres undefined) | / | / | -25 | / | / | /
CCCCNC(=O)c1c(N)n(CCCOC)c2nc3ccccc3nc12 | / | / | -56 | / | / | /
CN(C)C(=O)Oc1c(Cl)cc(Cl)c2cccnc12 | / | / | 74* | / | / | /
SMILES | TNFa cytotox | S1P2 agonist | E-sel TNF inh | F-actin modifier | VCAM1 TNFa inh | S1P2 blocker
Nc1c(C(=O)NC2CCCC2)c2nc3ccccc3nc2n1CC1CCCO1 (centres undefined) | -5 | 44* | / | -3 | 4 | -56
COC(=O)C1CN(C#N)N(c2ccc(Cl)cc2)C12c1ccccc1-c1ccccc12 (centres undefined) | / | -15 | 63* | ? | / | 79*
CC(=O)Nc1ccc(OCCF)cc1 | / | / | 100* | / | / | /
O=C1C(=O)c2cccc3cccc1c23 | / | / | 4 | / | / | /
CN1/C(=C\C=C\C2=[N+](C)c3ccc4ccccc4c3C2(C)C)C(C)(C)c2ccccc21 | 28 | -5 | 7 | 14 | 84* | 95*
Cc1nc2c(=O)n(C)c(=O)nc-2n(C)n1 | -15 | 10 | -37 | 3 | -10 | 96*
CCCCCCCC(=O)NC(Oc1ccccc1[N+](=O)[O-])C(Cl)(Cl)Cl (centres undefined) | 10 | -1 | 37 | / | 12 | -19
COCCNC(=O)c1c(N)n(CCC(C)C)c2nc3ccccc3nc12 | -4 | 16* | 0 | -28 | -9 | -34
CCN(CC)P(=O)(c1nccn1C)N(CC)CC | / | / | -13 | / | / | /
COc1ccc(Oc2cc(NC(=O)c3nn(C)cc3[N+](=O)[O-])cc([N+](=O)[O-])c2)cc1 | 39 | 0 | 90* | 24 | 90* | 14
CC(C)CNC(=O)c1c(N)n(Cc2ccc3c(c2)OCO3)c2nc3ccccc3nc12 | 13 | 67* | -2 | -1 | 35 | -140
C[C@H]1CCC[C@@H](O)CCC/C=C/c2cc(O)cc(O)c2C(=O)O1 | -47 | -5 | -4 | -9 | -80 | 10
COC(=O)c1c(C)[nH]c(C(=O)C(C)[N+]23CCN(CC2)CC3)c1C (centres undefined) | / | / | -52 | / | / | /
CN1/C(=C\C=Nc2ccccc2)C(C)(C)c2ccccc21 | -8 | -6 | -20 | 10 | 12 | 0
Cc1ccc[n+](CC(O)Cn2c3ccccc3c3ccccc32)c1 (centres undefined) | / | / | 4 | / | / | /
CC1CC(C)CN(CC(=O)c2ccc(OC(F)F)cc2)C1 (centres undefined) | / | / | -2 | / | / | /
Cc1nn(Cc2ccccc2)c(C)c1C(=O)OCC(=O)Nc1ccccc1SCC#N | -22 | -9 | -9 | -12 | 12 | 16

High-throughput results as filed in PubChem.
